Screening data from PubChem.
ATXN2 expr inh = Primary qHTS for Inhibitors of ATXN expression | HEK-293 ATXN2-luciferase reporter, luminescence, 24 h | Potency, µM (titrated, usually from 57 µM), hits mostly inhibitors | actives 0.72% (n = 360,000) | AID 1745845, 2022; note: nearly all actives have a fitted effect of over 55% in size
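qHTS (up to 57 uM final) was run with 24 h compound exposure of reporter cells at 37 °C. Each well was multiplexed: SteadyGlo luminescence measured ATXN2-luciferase expression after a fluorogenic Gly-Phe-AFC viability readout (25 uM final).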
HepG2 tox = qHTS for Inhibitors of TGF-b: Cytotox Counterscreen. HepG2 CAGA-GFP viability, ATP luminescence, 18 h. Potency, µM (titrated, usually from 46.1 µM), usual class: cytotoxic. actives 0.76% (n = 410,000)
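HepG2 CAGA-GFP cells (1000/well, DMEM with 1% FBS) received compound, then TGF-beta at 500 pg/mL final, and were incubated 18 hours at 37 degrees C. Viability was read by CellTiter-Glo luminescence. Media-only wells were set as complete cell-killing and DMSO as no toxicity.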
ATXN viability = Viability Counterscreen for Primary qHTS for Inhibitors of ATXN expression; S2 cells (HEK-293 line with an ATXN2-luciferase reporter) viability, CellTiter-Fluor protease fluorescence, 24 h; Potency, µM (series often up to 56.7 µM), actives largely listed as cytotoxic; actives 0.49% (n = 400,000); AID 651635, 2014; note: nearly all actives have a fitted effect of over 40% in size
TGFb inhibitor = qHTS for Inhibitors of TGF-b. Potency, µM (top dose mostly 46.1 µM), usual class: inhibitors. HepG2 CAGA-GFP TGF-b/SMAD3 reporter, GFP fluorescence, 18 h; TGF-beta stimulated, 500 pg/mL final. actives 1.2% (n = 410,000); note: nearly all actives have a fitted effect of over 65% in size
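TGF-beta reporter screen: HEPG2 CAGA-GFP, 1% FBS, 500 pg/mL TGF-beta final, 18 h; per-cell GFP summed per well; curves fitted and categorized by class.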
HttQ103 aggreg = qHTS Multiplex Assay to Identify Dual Action Probes in a Cell Model of Huntington: Aggregate Formation (GFP) | PC12 HttQ103-GFP aggregates, Acumen cytometry, 40 h | Potency, µM (doses to about 46.1 µM), usual class: inhibitors | actives 1.1% (n = 220,000); note: nearly all actives have a fitted effect of over 60% in size
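Aggregates are detected as GFP objects 1–25 µm with signal 6 STDEV over background in lysates of induced PC12 cells. These carry Huntingtin exon 1 with 103 glutamines fused to GFP under an ecdysone promoter; compounds titrated.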
HTT cytoprotect = qHTS Multiplex Assay to Identify Dual Action Probes in a Cell Model of Huntington: Cytoprotection (ATP); Potency, µM (highest dose often 56.4 µM), actives largely listed as activators; PC12 HTT-Q103 induced, cytoprotection, ATP luminescence, 40 h; actives 0.14% (n = 230,000); AID 1471, 2008; note: nearly all actives have a fitted effect of over 45% in size
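Rat PC12, Q103 Htt exon1-GFP fusion, ecdysone promoter; tebufenozide inducer 100 nM final; compound titration; qHTS, 1500 cells/well; ATPlite luminescent read.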
Hits are given with their value; - = inactive; ? = inconclusive; . = not tested or not shown; [ ] = another dose, or the depositor's remark. Most compounds without a hit are left out; they make up all but 2.8% or so of the library. Calls come from the whole dose curve; as a rule, active = well fitted curve in the direction sought with a large enough effect; inconclusive = small, poorly fitted or top-dose-only effect, or another doubt; inactive = no such curve, though single readings can be large; an effect the other way counts as inactive or inconclusive.

SMILES	ATXN2 expr inh	HepG2 tox	ATXN viability	TGFb inhibitor	HttQ103 aggreg	HTT cytoprotect
CC1(C)N=C(N)N=C(N)N1c1cccc(C#N)c1	-	2µM	-	-	.	.
O=C(CCc1ccccc1)NC(NC(=S)Nc1ccc(Cl)cc1)C(Cl)(Cl)Cl (stereo not drawn)	32µM	-	.	-	?	-
CCc1nc(NCc2ccccn2)c2oc3ccccc3c2n1	-	-	-	-	13µM	-[0.074 µM]
CCOC(=O)c1nc(N)c(C(=O)OCC)[nH]1	-	-	-	?	3.5µM	-
COc1ccc(C(=O)NCCn2cc(SCC(=O)Nc3cccc(C)c3)c3ccccc32)cc1	?	-	?	?	.	.
COc1ccc(OCC(=O)NNc2c3ccccc3nc3ccccc23)cc1	?	-	?	?	11µM	-[10 µM]
O=[N+]([O-])c1cc(C(F)(F)F)cc([N+](=O)[O-])c1NCCNC(=S)Nc1ccc(Cl)c(Cl)c1	?	11µM	.	11µM	-[9.22 µM]	-[10 µM]
N=c1n(CCN2CCCCC2)c2ccccc2n1CC(O)COc1ccc(Cl)cc1Cl (stereo not drawn)	.	10µM	.	7.1µM	.	.
COC(=O)c1ccc(-c2ccc(C3C4C=CCC(C)C4C(=O)N3Cc3ccccc3)c(F)c2)cc1 (stereo not drawn)	.	-	.	-	.	.
CCOc1ccc2nc(N3CCCC(C(=O)NCCc4ccc(OC)cc4OC)C3)sc2c1 (stereo not drawn)	.	-	.	18µM	.	.
CC(C)[C@H]1C(=O)C(C(N)=O)=C(O)[C@]2(O)C(=O)C3=C(O)c4c(O)ccc(N(C)C)c4C[C@H]3C[C@@H]12	.	.	.	.	.	-[1.9 µM]
CO[C@@H](C(=O)N1Cc2[nH]nc(NC(=O)c3ccc(N4CCN(C)CC4)cc3)c2C1)c1ccccc1	27µM	.	.	.	.	.
CCc1ccc(NC(=O)C2CCN(S(=O)(=O)c3ccc4c(c3)CC(C)N4C(C)=O)CC2)cc1 (stereo not drawn)	13µM	-	?	?	.	.
Cc1ccc(N(C)C(=O)N2CCN(S(=O)(=O)c3ccc4ccccc4c3)CC2)cc1	-	-	-	-	11µM	-[10 µM]
Cc1ccc(S(=O)(=O)c2ccc([N+](=O)[O-])o2)cc1	6.7µM	-	10.6µM	10µM	.	.
Cn1c(=O)oc2cc(S(=O)(=O)NCc3ccncc3)ccc21	-	-	-	?	8.9µM	-[0.074 µM]
COc1ccc(-c2ccc(SC)nn2)cc1	?	7.08µM	-	-	-	-
CCOC(=O)c1ccc(N2C(=O)c3n[nH]c(C)c3C2c2ccccn2)cc1 (stereo not drawn)	-	-	-	-	-	-
C[C@@H]1CN([C@@H](C)CO)C(=O)c2cc(NS(C)(=O)=O)ccc2O[C@H]1CN(C)Cc1ccc(Oc2ccccc2)cc1	-	-	?	?	.	.
CC(=O)NC1=CC(=O)c2nonc2C1=O	.	-	.	?	.	.
COc1cc(-n2nc(C)c3c2OC(N)=C(C#N)C3c2ccccc2)c(Cl)c(Br)c1O (stereo not drawn)	-	-	14µM	?	?	-
O=C(O)c1ccccc1C(=O)Nc1ccc(Oc2cccc3ccccc23)cc1	1.6µM	-	-	-	-	-
Cc1[nH]n2c(=O)cc(-c3ccc(Cl)cc3)nc2c1-c1ccccc1	3.5µM	-	-	10µM	.	.
C=CCNC(=O)c1cnn2c1NC(=C)C=C2C	.	-	.	-	.	.
Cc1ccccc1NS(=O)(=O)c1ccc2[nH]cc(C(=O)NCCc3ccccc3)c(=O)c2c1	.	-	.	20µM	.	.
SMILES	ATXN2 expr inh	HepG2 tox	ATXN viability	TGFb inhibitor	HttQ103 aggreg	HTT cytoprotect
CC(=O)Nc1ccc(NC(=O)c2nc(S(=O)(=O)Cc3ccccc3)ncc2Cl)cc1	.	-	?	?	.	.
NCCCC[C@H](NC(=O)[C@@H]1CCCN1C(=O)[C@@H]1CSSC[C@H](N)C(=O)N[C@@H](Cc2ccccc2)C(=O)N[C@@H](Cc2ccccc2)C(=O)N[C@@H](CCC(N)=O)C(=O)N[C@@H](CC(N)=O)C(=O)N1)C(=O)NCC(N)=O	.	.	-	.	.	.
O=C(NNc1c2ccccc2nc2ccccc12)c1ccc(O)cc1O	-	-	?	?	10µM	-
Cc1ccc(NC(=O)CSc2nnc(Cc3csc(C)n3)o2)cc1	.	-	-	-	.	.
CCS(=O)(=O)c1ncc(Cl)c(C(=O)Nc2ccc(C)cc2)n1	?	-	.	?	.	.
COc1ccc(/C=N\NC(=O)COc2ccc(C(C)(C)C)cc2)cc1Cn1nc(C)cc1C	-	-	-	5.6µM	-	-
COc1ccc(CNC(=O)c2ccc(-c3nc(CSc4ccccc4)c(C)o3)cc2)cc1	-	10µM	-	?	.	.
Cc1ccc(Cl)cc1	.	.	.	.	.	-
Cc1cc(C)nc(SCC(=O)Nc2ccnc3ccccc23)n1	-	-	-	-	?	.
CCOCCCNCc1ccc(OC)c(OC)c1	-	-	-	-	-	-[0.074 µM]
OC(CNCc1ccco1)COc1ccccc1 (stereo not drawn)	-	-	-	-	-	-
CCC(=O)Nc1nc2ccc(S(C)(=O)=O)cc2s1	-	-	-	-	-	-[10 µM]
Nc1[nH]c(=O)nc2nnsc12	.	-	.	-	.	.
CCN(CC)C(=O)CSC(Nc1ccc(F)cc1)=C(C#N)C#N	-	-	-	-	-[9.22 µM]	-[10 µM]
C=CCCN(Cc1ccc(OC)cc1)S(=O)(=O)c1ccccc1Br	.	-	.	?	.	.
CN(C)c1ccc(/C=C/c2ccnc3c(Cl)ccc(Cl)c23)cc1	.	-	.	-	.	.
c1ccc2nccnc2c1	.	4µM	.	2.8µM	.	.
COc1ccc(C(=O)C(CN2CCCC2)c2ccccc2)cc1 (stereo not drawn)	?	32µM	.	11µM	-[9.22 µM]	.
CS(=O)(=O)N(CC(=O)Nc1ccc(CC#N)cc1)c1ccc(C23CC4CC(CC(C4)C2)C3)cc1	-	-	?	7.1µM	22µM	-[10 µM]
COc1ccc(O)c(CN2CCC3(CCC(CNC(=O)c4ccco4)O3)CC2)c1 (stereo not drawn)	.	.	-	.	.	.
CCN(CC)c1ccc(NC(=O)c2cc(OC)cc(OC)c2)c(C)c1	-	-	?	?	3.2µM	-[0.074 µM]
Clc1cc(Br)ccc1OCCCNCc1ccccc1	-	13µM	-	11µM	-	.
Cc1ccc(-n2c(C)cc(C3N=C(N)Nc4nc5ccccc5n43)c2C)c(C)c1 (stereo not drawn)	?	-	?	?	-	-[10 µM]
O=C1CCCC(=O)C1C(=O)c1ccc(C(F)(F)F)cc1[N+](=O)[O-]	-	.	.	.	.	.
COc1ccc(-c2nnc(NC(=O)c3ccc(S(=O)(=O)N4COCC4(C)C)cc3)o2)cc1	?	-	-	-	31.6µM	-
